What all share (assay): DAPPL (digital affinity profiling via proximity ligation, sequencing); 10 mM Tris-HCl pH 7.5, 50 mM NaCl, 1 mM DTT, 4% glycerol, room temperature, 30 min; GST-TFs on glutathione beads, 16-mer random dsDNA library, 0.1% formaldehyde crosslink after washing; high values mean tight binding
One assay has as its target T1, FLI1 (Homo sapiens, UniProt Q01543 1-452).
T1 sequence: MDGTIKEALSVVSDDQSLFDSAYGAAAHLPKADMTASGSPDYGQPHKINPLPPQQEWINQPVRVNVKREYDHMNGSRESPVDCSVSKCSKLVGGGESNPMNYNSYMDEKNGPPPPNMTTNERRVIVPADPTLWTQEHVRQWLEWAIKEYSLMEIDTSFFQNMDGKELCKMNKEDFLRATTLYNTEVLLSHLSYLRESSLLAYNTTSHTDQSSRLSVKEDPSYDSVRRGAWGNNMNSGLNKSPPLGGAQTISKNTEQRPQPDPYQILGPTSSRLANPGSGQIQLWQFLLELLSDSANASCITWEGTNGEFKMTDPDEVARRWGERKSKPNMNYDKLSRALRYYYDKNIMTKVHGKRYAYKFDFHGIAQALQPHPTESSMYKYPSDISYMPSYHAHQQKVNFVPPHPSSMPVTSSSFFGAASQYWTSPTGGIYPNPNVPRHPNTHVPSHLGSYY
The following applies: protein: recombinant; tags: N-terminal GST; dsDNA, one strand shown. The procedure, abridged:
(§1)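 In yeast, human transcription factors were expressed with a GST fusion, then pulled down on glutathione beads and given DNA barcodes. Pooled with a tag-only sample, they were exposed to 200 nmole of a 16-mer random double-stranded DNA library (Tris/NaCl/DTT/glycerol buffer, room temperature, 30 min), washed, crosslinked with 0.1% formaldehyde, proximity-ligated using BsaI/T4 ligase for 1 h at 37 °C, PCR-amplified and read on an Illumina NextSeq500. Each hexamer's frequency of reads for a factor, divided by the matching frequency for the tag-only sample, gives the binding signal.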

Another assay has as its target T2, ELK1 (Homo sapiens, UniProt P19419 1-428).
T2 sequence: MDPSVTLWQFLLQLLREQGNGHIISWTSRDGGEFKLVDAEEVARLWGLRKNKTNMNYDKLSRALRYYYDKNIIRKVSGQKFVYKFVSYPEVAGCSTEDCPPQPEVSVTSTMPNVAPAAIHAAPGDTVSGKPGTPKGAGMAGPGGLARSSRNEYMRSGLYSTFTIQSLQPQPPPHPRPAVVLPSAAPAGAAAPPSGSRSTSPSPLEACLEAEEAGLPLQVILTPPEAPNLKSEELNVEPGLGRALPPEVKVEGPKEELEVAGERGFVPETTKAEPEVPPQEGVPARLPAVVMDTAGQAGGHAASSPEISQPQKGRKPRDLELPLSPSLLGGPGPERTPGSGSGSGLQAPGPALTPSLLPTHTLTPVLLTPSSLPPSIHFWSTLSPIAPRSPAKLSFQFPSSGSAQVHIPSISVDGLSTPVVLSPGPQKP
The following applies: protein: recombinant; tags: N-terminal GST; dsDNA, one strand shown. The method, boiled down: as §1

The target in the next assay is T3, GABPA (Homo sapiens, UniProt Q06546 1-454).
T3 sequence: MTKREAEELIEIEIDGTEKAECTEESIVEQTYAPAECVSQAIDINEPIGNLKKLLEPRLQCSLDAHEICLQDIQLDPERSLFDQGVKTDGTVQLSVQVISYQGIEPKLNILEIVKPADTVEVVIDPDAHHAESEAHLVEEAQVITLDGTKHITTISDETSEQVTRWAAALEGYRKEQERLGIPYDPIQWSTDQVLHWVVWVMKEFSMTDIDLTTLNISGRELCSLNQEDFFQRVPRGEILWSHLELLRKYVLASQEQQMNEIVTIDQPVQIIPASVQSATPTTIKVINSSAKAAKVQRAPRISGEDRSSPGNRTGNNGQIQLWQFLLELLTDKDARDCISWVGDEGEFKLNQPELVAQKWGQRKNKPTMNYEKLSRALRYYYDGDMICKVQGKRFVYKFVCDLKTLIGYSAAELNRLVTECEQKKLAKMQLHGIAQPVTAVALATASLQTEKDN
Particulars: protein: recombinant; tags: N-terminal GST; dsDNA, one strand shown. The procedure, abridged:
as §1

The target of a further assay is T4, ERG (Homo sapiens, UniProt P11308 1-479).
T4 sequence: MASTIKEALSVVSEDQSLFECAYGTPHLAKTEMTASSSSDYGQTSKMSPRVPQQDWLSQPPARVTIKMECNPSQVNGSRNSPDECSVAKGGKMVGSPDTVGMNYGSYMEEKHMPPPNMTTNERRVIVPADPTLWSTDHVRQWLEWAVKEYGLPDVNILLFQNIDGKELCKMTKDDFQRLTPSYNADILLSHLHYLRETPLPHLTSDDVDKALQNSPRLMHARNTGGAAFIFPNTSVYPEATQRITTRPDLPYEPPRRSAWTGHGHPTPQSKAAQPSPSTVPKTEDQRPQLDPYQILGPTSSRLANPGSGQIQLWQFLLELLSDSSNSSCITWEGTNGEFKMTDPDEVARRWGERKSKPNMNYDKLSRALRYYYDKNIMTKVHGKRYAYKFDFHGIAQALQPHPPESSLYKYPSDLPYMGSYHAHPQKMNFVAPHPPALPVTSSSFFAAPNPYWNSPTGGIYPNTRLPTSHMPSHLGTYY
The following applies: protein: recombinant; tags: N-terminal GST; dsDNA, one strand shown. The procedure, abridged:
as §1

The next assay addresses ELF1 (Homo sapiens, UniProt P32519 1-619). The following applies: protein: recombinant; tags: N-terminal GST; dsDNA, one strand shown. The method, boiled down:
as §1

The target in another assay is T5, EHF (Homo sapiens, UniProt Q9NZC4 1-300).
T5 sequence: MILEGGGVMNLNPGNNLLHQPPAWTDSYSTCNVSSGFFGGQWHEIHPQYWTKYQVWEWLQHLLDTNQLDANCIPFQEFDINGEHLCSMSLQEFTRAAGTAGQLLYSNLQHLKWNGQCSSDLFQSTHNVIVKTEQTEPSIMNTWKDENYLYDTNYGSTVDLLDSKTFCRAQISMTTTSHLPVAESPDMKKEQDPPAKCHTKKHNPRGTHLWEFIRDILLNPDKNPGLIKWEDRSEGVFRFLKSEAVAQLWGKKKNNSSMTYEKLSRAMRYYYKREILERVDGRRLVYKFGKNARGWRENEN
Particulars: protein: recombinant; tags: N-terminal GST; dsDNA, one strand shown. The procedure, abridged: as §1

The next assay addresses SPI1 (Homo sapiens, UniProt P17947 1-270). Particulars: protein: recombinant; tags: N-terminal GST; dsDNA, one strand shown. The method, boiled down: as §1
For a further assay, the target named is SPIB (Homo sapiens, UniProt Q01892 1-262). Particulars: protein: recombinant; tags: N-terminal GST; dsDNA, one strand shown. The procedure, abridged: as §1
The target of the next assay is T6, ELK3 (Homo sapiens, UniProt P41970 1-407).
T6 sequence: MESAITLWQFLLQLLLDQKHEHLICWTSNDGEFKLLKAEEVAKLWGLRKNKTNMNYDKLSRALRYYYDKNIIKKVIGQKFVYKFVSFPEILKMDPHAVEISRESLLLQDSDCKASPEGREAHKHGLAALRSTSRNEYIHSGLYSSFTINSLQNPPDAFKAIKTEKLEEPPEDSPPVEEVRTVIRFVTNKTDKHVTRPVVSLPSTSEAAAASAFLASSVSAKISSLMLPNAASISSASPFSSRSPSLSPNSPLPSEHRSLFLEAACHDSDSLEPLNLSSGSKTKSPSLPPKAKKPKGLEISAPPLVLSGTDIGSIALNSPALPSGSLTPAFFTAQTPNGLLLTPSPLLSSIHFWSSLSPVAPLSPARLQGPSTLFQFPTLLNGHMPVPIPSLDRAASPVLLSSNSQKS
The following applies: protein: recombinant; tags: N-terminal GST; dsDNA, one strand shown. The procedure, abridged: as §1

The target in a further assay is T7, FEV (Homo sapiens, UniProt Q99581 1-238).
T7 sequence: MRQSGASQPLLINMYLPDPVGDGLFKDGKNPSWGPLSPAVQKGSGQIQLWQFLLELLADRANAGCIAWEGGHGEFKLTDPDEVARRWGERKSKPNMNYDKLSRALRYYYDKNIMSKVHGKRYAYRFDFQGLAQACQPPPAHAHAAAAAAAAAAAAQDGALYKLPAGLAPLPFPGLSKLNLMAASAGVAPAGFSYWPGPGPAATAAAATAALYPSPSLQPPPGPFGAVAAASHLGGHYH
The following applies: protein: recombinant; tags: N-terminal GST; dsDNA, one strand shown. The procedure, abridged: as §1

Another assay addresses ETV5 (Homo sapiens, UniProt P41161 1-510). The following applies: protein: recombinant; tags: N-terminal GST; dsDNA, one strand shown. The method, boiled down: as §1
For the next assay, the target named is HSF1 (Homo sapiens, UniProt Q00613 1-529). Particulars: protein: recombinant; tags: N-terminal GST; chain copies: 3; dsDNA, one strand shown. The procedure, abridged:
as §1

In another assay the target is T8, SPIC (Homo sapiens, UniProt Q8N5J4 1-248).
T8 sequence: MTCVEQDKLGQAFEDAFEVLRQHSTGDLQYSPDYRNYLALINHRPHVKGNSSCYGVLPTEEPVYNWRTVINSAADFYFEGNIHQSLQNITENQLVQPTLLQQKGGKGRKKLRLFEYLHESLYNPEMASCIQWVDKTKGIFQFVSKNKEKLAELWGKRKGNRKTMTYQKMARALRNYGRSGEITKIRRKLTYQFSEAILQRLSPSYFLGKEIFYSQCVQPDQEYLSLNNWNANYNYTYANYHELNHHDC
Particulars: protein: recombinant; tags: N-terminal GST; dsDNA, one strand shown. The method, boiled down:
as §1

Another assay deals with ELF4 (Homo sapiens, UniProt Q99607 1-663). The following applies: protein: recombinant; tags: N-terminal GST; dsDNA, one strand shown. The method, boiled down:
as §1

The target of another assay is T9, ELK4 (Homo sapiens, UniProt P28324-2 1-405).
T9 sequence: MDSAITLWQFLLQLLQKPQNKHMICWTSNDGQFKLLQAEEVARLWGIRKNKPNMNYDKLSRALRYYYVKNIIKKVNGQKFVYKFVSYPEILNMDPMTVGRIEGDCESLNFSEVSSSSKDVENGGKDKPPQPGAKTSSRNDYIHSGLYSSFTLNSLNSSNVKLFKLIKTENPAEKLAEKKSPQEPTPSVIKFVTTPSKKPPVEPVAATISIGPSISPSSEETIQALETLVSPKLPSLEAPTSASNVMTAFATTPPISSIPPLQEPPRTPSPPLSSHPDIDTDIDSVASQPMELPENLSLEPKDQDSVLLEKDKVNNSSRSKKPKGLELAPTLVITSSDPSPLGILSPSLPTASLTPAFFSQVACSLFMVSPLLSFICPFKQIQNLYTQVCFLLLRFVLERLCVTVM
The following applies: protein: recombinant; tags: N-terminal GST; dsDNA, one strand shown. The procedure, abridged:
as §1

For the next assay, the target named is T10, ETV2 (Homo sapiens, UniProt O00321 1-342).
T10 sequence: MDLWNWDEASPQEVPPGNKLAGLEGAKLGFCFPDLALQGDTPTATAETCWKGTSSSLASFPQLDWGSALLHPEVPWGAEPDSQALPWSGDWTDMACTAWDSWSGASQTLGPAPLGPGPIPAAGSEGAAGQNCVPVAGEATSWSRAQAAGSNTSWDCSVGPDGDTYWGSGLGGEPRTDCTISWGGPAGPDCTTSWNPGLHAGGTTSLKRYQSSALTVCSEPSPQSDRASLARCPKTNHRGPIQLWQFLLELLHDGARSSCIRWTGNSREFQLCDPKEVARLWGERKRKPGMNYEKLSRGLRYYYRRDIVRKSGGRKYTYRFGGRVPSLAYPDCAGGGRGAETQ
The following applies: protein: recombinant; tags: N-terminal GST; dsDNA, one strand shown. The procedure, abridged: as §1

Another assay addresses T11, ELF3 (Homo sapiens, UniProt P78545 1-371).
T11 sequence: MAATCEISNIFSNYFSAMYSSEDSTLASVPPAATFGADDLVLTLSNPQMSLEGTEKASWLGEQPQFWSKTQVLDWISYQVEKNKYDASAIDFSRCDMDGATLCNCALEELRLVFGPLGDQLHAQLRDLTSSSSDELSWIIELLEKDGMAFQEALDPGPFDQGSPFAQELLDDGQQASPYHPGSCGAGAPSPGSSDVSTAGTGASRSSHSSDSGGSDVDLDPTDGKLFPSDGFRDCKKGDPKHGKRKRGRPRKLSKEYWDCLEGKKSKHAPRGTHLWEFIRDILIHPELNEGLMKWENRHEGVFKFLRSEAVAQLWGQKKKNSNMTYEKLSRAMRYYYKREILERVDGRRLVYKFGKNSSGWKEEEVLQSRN
Particulars: protein: recombinant; tags: N-terminal GST; dsDNA, one strand shown. The procedure, abridged:
as §1

The next assay deals with CRX (Homo sapiens, UniProt O43186 1-299). The following applies: protein: recombinant; tags: N-terminal GST; dsDNA, one strand shown. The procedure, abridged:
as §1

For another assay, the target named is ETV1 (Homo sapiens, UniProt P50549 1-477). The following applies: protein: recombinant; tags: N-terminal GST; dsDNA, one strand shown. The procedure, abridged: as §1
ETV1, sequence (P50549 whole entry): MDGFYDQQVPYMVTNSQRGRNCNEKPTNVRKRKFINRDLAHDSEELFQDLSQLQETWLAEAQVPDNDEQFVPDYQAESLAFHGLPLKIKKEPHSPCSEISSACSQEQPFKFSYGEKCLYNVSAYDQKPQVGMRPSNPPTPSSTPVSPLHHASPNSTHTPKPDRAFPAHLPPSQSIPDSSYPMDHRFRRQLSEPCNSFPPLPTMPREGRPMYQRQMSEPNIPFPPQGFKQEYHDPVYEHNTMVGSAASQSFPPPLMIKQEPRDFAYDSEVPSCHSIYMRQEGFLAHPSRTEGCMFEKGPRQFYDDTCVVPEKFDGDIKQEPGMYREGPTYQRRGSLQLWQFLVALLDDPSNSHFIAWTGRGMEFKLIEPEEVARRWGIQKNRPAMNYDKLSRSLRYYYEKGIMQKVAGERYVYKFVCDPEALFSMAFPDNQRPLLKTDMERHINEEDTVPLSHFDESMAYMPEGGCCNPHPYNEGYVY

SPIB, sequence (Q01892 whole entry): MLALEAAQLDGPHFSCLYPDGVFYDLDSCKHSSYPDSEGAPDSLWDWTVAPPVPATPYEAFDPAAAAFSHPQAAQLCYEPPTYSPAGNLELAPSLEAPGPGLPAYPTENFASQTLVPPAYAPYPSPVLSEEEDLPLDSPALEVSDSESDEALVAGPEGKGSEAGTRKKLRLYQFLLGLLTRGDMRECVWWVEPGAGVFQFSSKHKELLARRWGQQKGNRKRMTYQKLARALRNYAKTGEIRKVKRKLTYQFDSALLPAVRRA
CRX, sequence (O43186 whole entry): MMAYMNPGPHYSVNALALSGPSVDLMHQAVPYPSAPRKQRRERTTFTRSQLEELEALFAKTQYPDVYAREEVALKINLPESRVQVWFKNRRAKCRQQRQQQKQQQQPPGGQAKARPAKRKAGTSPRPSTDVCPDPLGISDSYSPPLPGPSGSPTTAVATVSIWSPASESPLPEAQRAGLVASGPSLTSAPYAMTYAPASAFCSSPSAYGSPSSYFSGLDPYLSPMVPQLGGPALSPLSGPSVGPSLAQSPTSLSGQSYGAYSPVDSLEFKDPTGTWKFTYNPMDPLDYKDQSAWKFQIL
ETV5, sequence (P41161 whole entry): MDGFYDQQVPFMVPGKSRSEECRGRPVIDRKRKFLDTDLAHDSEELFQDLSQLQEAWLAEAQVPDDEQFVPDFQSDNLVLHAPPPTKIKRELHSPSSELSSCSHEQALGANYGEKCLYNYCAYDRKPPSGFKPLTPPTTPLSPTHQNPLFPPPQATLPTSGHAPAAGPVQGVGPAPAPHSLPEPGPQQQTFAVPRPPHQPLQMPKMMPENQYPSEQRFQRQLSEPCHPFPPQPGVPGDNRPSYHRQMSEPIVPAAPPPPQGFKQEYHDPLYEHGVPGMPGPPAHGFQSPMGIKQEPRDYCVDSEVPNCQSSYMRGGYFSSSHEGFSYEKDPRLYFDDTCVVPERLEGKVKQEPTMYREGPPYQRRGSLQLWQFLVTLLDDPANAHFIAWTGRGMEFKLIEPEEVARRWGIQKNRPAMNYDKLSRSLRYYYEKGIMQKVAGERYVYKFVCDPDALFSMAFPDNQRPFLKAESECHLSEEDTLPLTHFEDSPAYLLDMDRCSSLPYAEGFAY
ELF4, sequence (Q99607 whole entry): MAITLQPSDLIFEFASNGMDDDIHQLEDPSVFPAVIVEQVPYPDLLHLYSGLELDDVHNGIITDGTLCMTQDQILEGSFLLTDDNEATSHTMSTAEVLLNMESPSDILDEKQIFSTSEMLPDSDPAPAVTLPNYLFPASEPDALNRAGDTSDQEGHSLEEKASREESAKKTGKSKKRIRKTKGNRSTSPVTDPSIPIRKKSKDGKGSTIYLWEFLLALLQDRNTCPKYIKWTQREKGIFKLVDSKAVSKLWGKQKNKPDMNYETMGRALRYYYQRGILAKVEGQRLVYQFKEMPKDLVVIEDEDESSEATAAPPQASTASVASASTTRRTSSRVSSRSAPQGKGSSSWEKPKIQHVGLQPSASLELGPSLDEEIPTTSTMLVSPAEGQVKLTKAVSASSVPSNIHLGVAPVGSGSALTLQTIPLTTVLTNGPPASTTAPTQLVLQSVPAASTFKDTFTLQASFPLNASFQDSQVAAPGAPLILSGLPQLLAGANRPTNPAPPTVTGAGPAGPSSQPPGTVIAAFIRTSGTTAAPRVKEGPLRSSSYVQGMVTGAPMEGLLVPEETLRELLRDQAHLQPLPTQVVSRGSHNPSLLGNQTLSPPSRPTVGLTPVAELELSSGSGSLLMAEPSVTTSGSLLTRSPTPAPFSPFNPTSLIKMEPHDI
HSF1, sequence (Q00613 whole entry): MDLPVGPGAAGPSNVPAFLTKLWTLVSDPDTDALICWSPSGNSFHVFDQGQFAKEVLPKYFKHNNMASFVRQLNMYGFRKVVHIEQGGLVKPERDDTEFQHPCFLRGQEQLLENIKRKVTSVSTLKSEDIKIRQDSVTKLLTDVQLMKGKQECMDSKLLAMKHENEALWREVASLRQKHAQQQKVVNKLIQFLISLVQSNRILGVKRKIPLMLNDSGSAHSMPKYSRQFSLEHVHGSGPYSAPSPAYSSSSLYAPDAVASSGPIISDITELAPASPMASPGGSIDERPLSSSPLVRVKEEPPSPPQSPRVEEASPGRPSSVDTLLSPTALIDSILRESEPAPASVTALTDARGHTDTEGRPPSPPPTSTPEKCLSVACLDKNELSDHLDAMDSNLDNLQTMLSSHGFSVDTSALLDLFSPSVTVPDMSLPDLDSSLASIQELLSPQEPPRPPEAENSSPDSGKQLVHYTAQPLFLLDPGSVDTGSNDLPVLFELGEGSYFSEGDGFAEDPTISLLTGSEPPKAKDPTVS
ELF1, sequence (P32519 whole entry): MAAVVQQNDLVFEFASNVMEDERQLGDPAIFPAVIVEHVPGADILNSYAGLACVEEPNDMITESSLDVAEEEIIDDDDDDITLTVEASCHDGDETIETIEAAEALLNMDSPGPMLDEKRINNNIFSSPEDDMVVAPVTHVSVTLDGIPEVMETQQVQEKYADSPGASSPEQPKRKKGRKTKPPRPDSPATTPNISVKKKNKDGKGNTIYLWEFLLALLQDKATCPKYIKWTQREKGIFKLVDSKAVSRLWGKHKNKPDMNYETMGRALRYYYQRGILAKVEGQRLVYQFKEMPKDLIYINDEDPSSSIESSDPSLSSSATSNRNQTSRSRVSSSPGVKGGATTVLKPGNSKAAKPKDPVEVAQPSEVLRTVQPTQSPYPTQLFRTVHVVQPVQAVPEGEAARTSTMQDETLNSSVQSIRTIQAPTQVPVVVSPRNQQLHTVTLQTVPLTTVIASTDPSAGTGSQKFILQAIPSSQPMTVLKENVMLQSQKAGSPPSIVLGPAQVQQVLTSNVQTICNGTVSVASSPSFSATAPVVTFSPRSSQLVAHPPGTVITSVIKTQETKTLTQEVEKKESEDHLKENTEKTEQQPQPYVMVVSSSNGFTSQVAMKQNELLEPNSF

In the case of AATTTT, the binding signal with FLI1 was 1.24 fold enrichment (6-mer frequency, TF over GST control); in the assay with ELK1, 1.26 fold enrichment (6-mer frequency, TF over GST control); in the assay with GABPA it was 1.27 fold enrichment (6-mer frequency, TF over GST control); with ERG, 1.21 fold enrichment (6-mer frequency, TF over GST control); in the assay with ELF1, 1.22 fold enrichment (6-mer frequency, TF over GST control); with EHF, 1.3 fold enrichment (6-mer frequency, TF over GST control). Moreover, the binding signal with SPI1 was 1.3 fold enrichment (6-mer frequency, TF over GST control); in the assay with SPIB it was 1.26 fold enrichment (6-mer frequency, TF over GST control); in the assay with ELK3, 1.19 fold enrichment (6-mer frequency, TF over GST control); with FEV, 1.22 fold enrichment (6-mer frequency, TF over GST control); in the assay with ETV5, 1.29 fold enrichment (6-mer frequency, TF over GST control); with HSF1 it was 1.51 fold enrichment (6-mer frequency, TF over GST control). For the same sequence, the binding signal with SPIC was 1.17 fold enrichment (6-mer frequency, TF over GST control); in the assay with ELF4 it was 1.32 fold enrichment (6-mer frequency, TF over GST control); with ELK4, 1.3 fold enrichment (6-mer frequency, TF over GST control); in the assay with ETV2 it was 1.46 fold enrichment (6-mer frequency, TF over GST control); with ELF3, 1.41 fold enrichment (6-mer frequency, TF over GST control); in the assay with CRX, 1.29 fold enrichment (6-mer frequency, TF over GST control). The binding signal in the assay with ETV1 was 1.23 fold enrichment (6-mer frequency, TF over GST control).

Values taken from PMC7862700, “An all-to-all approach to the identification of sequence-specific readers for epigenetic DNA modifications on cytosine”.
